Results taken from PubChem BioAssay AID493233 (Broad Institute, 2011).
Measured potencies and affinities stand elsewhere. The source made the active and inactive calls. How the calls were made is not given here.

Target: Protein RecA (Mycobacterium tuberculosis (strain ATCC 25618 / H37Rv)) (UniProt P9WHJ3)
Test: GFP RecA biochemical assay with DTT, Mycobacterium tuberculosis H37Rv, confirmatory dose response (AID 493233)

Protein RecA (Mycobacterium tuberculosis (strain ATCC 25618 / H37Rv)), sequence (P9WHJ3 whole entry, looked up): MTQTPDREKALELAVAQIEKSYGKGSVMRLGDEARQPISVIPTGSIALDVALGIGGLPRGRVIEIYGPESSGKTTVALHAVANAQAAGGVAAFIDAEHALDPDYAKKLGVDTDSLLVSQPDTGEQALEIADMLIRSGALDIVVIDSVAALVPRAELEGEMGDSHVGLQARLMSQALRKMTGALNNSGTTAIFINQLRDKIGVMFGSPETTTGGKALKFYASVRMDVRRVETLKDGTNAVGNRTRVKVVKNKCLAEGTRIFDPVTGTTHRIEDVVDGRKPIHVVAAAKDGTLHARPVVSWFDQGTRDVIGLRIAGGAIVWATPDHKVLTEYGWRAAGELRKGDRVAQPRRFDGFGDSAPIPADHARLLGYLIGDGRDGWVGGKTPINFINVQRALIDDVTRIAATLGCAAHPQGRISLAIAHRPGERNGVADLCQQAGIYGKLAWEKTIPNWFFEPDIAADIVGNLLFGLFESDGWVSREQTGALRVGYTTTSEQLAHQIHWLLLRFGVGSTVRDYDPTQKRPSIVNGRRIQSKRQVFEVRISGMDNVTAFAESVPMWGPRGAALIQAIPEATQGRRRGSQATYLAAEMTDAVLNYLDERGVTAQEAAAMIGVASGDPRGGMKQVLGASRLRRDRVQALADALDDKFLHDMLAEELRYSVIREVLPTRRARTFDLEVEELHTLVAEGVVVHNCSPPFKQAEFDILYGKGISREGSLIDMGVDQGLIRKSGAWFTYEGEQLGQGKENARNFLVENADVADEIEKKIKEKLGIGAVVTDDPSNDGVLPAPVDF

| SMILES | outcome |
| --- | --- |
| Nc1cn(-c2ccccc2)nc1-c1ccc(F)cc1 | inactive |
| C/C(=N\NC(=O)c1ccncc1)c1cc2ccccc2oc1=O | inactive |
